Screening data from PubChem.
Rows were chosen to be rich in hits. Some 7.9% of all compounds tested hit in one or more screens of this group.
SW480 rerep = A quantitative high throughput screen for small molecules that induce DNA re-replication in SW480 colon adenocarcinoma cells | SW480 DNA re-replication, Hoechst DNA content imaging, 48 h | Potency, µM (series often up to 46.1 µM), hits mostly activators | 340,000 compounds, 1.8% hits | AID 624297, 2012; further: nearly all actives have a fitted effect of over 55% in size
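Quantitative HTS format with DMSO vehicle controls; 48 hr drug incubation at 37 C, then 40 min Hoechst staining and scanning imager measurement at 405 nm excitation.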
KB-V1 cytotox = qHTS assay for MDR1-selective chemotherapeutics: Primary screen using the drug-selected MDR subline cells KB-V1; Potency, µM (titrated, usually from 46.1 µM), most hits filed as cytotoxic; 400,000 compounds, 3.4% hits; KB-V1 MDR cells viability, CellTiter-Glo, 72 h; further: nearly all actives have a fitted effect of over 60% in size
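Drug-selected KB-V1 cells, grown in DMEM lacking phenol red with 10% FBS, receive compound titrations; after three days at 37 degrees C, surviving cell ATP is quantified by CellTiter-Glo luminescence and responses normalized and curve-fitted.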
KB-3-1 tox = qHTS assay for MDR1-selective chemotherapeutics: Primary screen using the parental adenocarcinoma cell KB-3-1. KB-3-1 viability, CellTiter-Glo ATP luminescence, 72 h. Potency, µM (highest dose often 46.1 µM), most hits filed as cytotoxic. 400,000 compounds, 1.4% hits. AID 1347075, 2019; further: nearly all actives have a fitted effect of over 60% in size
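Parental KB-3-1 adenocarcinoma cells in phenol-red-free DMEM with 10% FBS were pin-treated with compounds at several concentrations, incubated 72 h at 37 °C, and viability read by CellTiter-Glo luminescence; concentration-effect curves were fitted after normalization.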
MCF10A rerep = A quantitative high throughput screen for small molecules that induce DNA re-replication in MCF 10a normal breast cells. AID 624296, 2012. 350,000 compounds, 2.9% hits. MCF 10A DNA re-replication, Hoechst nuclear intensity, 48 h. Potency, µM (top dose mostly 46.1 µM), usual class: activators; further: nearly all actives have a fitted effect of over 50% in size
HT1080-NT tox = qHTS for induction of synthetic lethality in tumor cells producing 2HG: qHTS for the HT-1080-NT fibrosarcoma cell line | HT-1080-NT fibrosarcoma viability, CellTiter-Glo ATP luminescence, 48 h | Potency, µM (titrated, usually from 46.1 µM), actives largely listed as cytotoxic | 360,000 compounds, 1.6% hits | AID 686970, 2013;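 further: NT is the 2HG producing partner of a matched IDH1 knockdown line; nearly all actives have a fitted effect of over 55% in size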
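Read-out is CellTiter-Glo luminescence after 10 minutes at room temperature, following 48 hours' compound treatment of HT-1080-NT cells (750 cells/well, RPMI, 5% FBS, 37 degrees C).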
HT1080 IDH1KD tx = qHTS for induction of synthetic lethality in tumor cells producing 2HG: qHTS for the HT-1080-IDH1KD cell line; 360,000 compounds, 2% hits; HT-1080 IDH1 knockdown viability, ATP luminescence, 48 h; AID 686971, 2013; Potency, µM (titrated, usually from 46.1 µM), usual class: cytotoxic
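Knockdown cells (IDH1KD HT-1080) received compounds 2 h after plating at 750 cells/well and were kept 48 h at 37 °C in 5% FBS RPMI. A CellTiter-Glo luminescence read gave % activity for curve fitting.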
Large screens that a line does not name were inactive. The call rests on the fitted dose curve; in most records, active means well fitted curve in the direction sought with a large enough effect; inconclusive means small, poorly fitted or top-dose-only effect, or another doubt; inactive means no such curve, though single readings can be large; an effect the other way counts as inactive or inconclusive.

COc1cc([N+](=O)[O-])cc(/C=N\NC(=O)C2COc3ccccc3O2)c1O (stereo not given)	KB-V1 cytotox inconclusive, KB-3-1 tox inconclusive, MCF10A rerep inconclusive, HT1080-NT tox inconclusive, HT1080 IDH1KD tx 18µM
COc1ccccc1N1CCN(C(=O)CCNS(=O)(=O)c2ccc(Br)s2)CC1	KB-V1 cytotox inconclusive
O=C1c2ccccc2C2(c3ccccc3)N1CCN2C(=O)C(Cl)(Cl)Cl (stereo not given)	SW480 rerep inconclusive, KB-V1 cytotox 16µM, KB-3-1 tox inconclusive, MCF10A rerep inconclusive, HT1080-NT tox inconclusive, HT1080 IDH1KD tx inconclusive
Cc1cc(C)cc(NS(=O)(=O)c2ccc3[nH]cc(C(=O)NCc4ccccc4Cl)c(=O)c3c2)c1	KB-3-1 tox inconclusive (no result: SW480 rerep, MCF10A rerep, HT1080-NT tox, HT1080 IDH1KD tx)
CCCn1c(=S)[nH]c2cc(C(=O)N3CCc4ccccc43)ccc2c1=O	KB-V1 cytotox 2.31µM, KB-3-1 tox inconclusive, MCF10A rerep inconclusive
CN(C)CCCNc1cc(C(C)(C)C)nc2c(-c3ccccc3)cnn12	SW480 rerep inconclusive, MCF10A rerep inconclusive, HT1080-NT tox 21µM, HT1080 IDH1KD tx inconclusive
CC1CCN(c2nc(/C=C/c3ccccc3)nc3ccccc23)CC1	KB-V1 cytotox inconclusive, MCF10A rerep 20.6µM, HT1080-NT tox inconclusive, HT1080 IDH1KD tx inconclusive
O=C(O)CSC(=S)N1CCCCC1	none
O=C(O)CCc1ccc(-c2ccccc2)n1-c1ccc(C(=O)O)cc1	KB-V1 cytotox inconclusive
CCC(=O)c1ccccc1OCCCN1CCC(Cc2ccccc2)CC1	KB-V1 cytotox inconclusive, KB-3-1 tox inconclusive, HT1080-NT tox 18µM, HT1080 IDH1KD tx inconclusive
COc1ccc(-c2csc(N(CCCN(C)C)C(=O)c3ccc(Br)cc3)n2)cc1	KB-V1 cytotox inconclusive, HT1080-NT tox 21µM, HT1080 IDH1KD tx 21µM
COc1ccc(/C=C/C(=O)OCC(=O)c2ccccc2F)cc1	none
CN(c1ccccc1)S(=O)(=O)c1cccc(NC(=O)CSc2nncs2)c1	SW480 rerep inconclusive, KB-V1 cytotox 4.1µM, KB-3-1 tox inconclusive
O=C(C1CCC(CNS(=O)(=O)c2cccs2)CC1)N1CCN(c2ccc(F)cc2)CC1 (stereo not given)	KB-3-1 tox inconclusive, MCF10A rerep 16.4µM
COn1c2c(c3c4no[n+]([O-])c4ccc31)CCCC2	none
Cc1c(C(=O)NCc2cccc([N+](=O)[O-])c2)sc(=O)n1Cc1ccc(F)cc1	KB-V1 cytotox inconclusive (no result: SW480 rerep, MCF10A rerep)
CN1CCN(c2ccccc2NC(=O)c2ccc(N3CCCCC3)c([N+](=O)[O-])c2)CC1	MCF10A rerep inconclusive
C=C(C)[C@@H]1CC=C(CN2CCC(N3CCC(C(=O)N4CCCC4)CC3)CC2)CC1	SW480 rerep inconclusive, KB-V1 cytotox inconclusive, KB-3-1 tox inconclusive, MCF10A rerep inconclusive, HT1080-NT tox 18µM, HT1080 IDH1KD tx 21µM
Cn1c(=O)c2cc(C(=O)N3CCN(c4cccc(C(F)(F)F)c4)CC3)sc2c2ccccc21	none (no result: SW480 rerep, MCF10A rerep, HT1080-NT tox, HT1080 IDH1KD tx)
Cc1ccc(C=Nc2cccnc2N)cc1	none
c1ccc(-c2cn(-c3ccccc3)c3[n+]2CCCS3)cc1	KB-3-1 tox inconclusive, HT1080-NT tox inconclusive, HT1080 IDH1KD tx inconclusive
Cc1nc2oc(C(=O)c3ccc(Br)cc3)c(N)c2c2c1COC(C)(C)C2	SW480 rerep inconclusive, MCF10A rerep inconclusive
N/C(=N\N=C\c1cccs1)SC1CC(=O)N(c2ccc(Br)cc2)C1=O (stereo not given)	HT1080 IDH1KD tx inconclusive
O=C(CSc1nc2ccccc2c(=O)n1CCCN1CCOCC1)c1c[nH]c2ccccc12	SW480 rerep inconclusive, KB-V1 cytotox inconclusive, MCF10A rerep inconclusive, HT1080-NT tox inconclusive, HT1080 IDH1KD tx inconclusive
O=C(NCCN1CCOCC1)c1ccc2c(c1)N(Cc1c(F)cccc1Cl)C(=O)c1ccccc1S2	SW480 rerep 5.8µM, MCF10A rerep inconclusive
COc1ccc(C2CC(=O)N(CC(=O)Nc3ccc(C)c(Cl)c3)c3ccccc3S2)cc1OC (stereo not given)	KB-V1 cytotox 18.4µM, KB-3-1 tox inconclusive (no result: SW480 rerep, MCF10A rerep, HT1080-NT tox, HT1080 IDH1KD tx)
CC(=O)c1cccc(NS(=O)(=O)c2ccc(-c3cnc(C4CC4)o3)cc2)c1	KB-V1 cytotox inconclusive, KB-3-1 tox inconclusive, HT1080-NT tox 21µM, HT1080 IDH1KD tx inconclusive
COc1ccc(C(=O)Nc2ccc(S(=O)(=O)N3CCc4ccccc43)cc2)cc1	KB-V1 cytotox 2.6µM, KB-3-1 tox 2.9µM, MCF10A rerep inconclusive, HT1080 IDH1KD tx inconclusive
O=C(NCCc1ccc(Cl)cc1)Nc1ccc(F)cc1	none
O=c1[nH]c(=O)n(C2C[C@H](O)[C@@H](CO)O2)cc1C(F)(F)F (stereo not given in full)	MCF10A rerep inconclusive, HT1080-NT tox inconclusive, HT1080 IDH1KD tx 4.11µM
O=C1CC(/C=C/c2ccccc2)(C(=O)NC2CCCC2)N1c1ccc(S(=O)(=O)N2CCCC2)cc1 (stereo not given)	KB-V1 cytotox 2.91µM, MCF10A rerep inconclusive
O=C(CSc1cccc2cccnc12)OCC(=O)c1ccccc1	SW480 rerep inconclusive, MCF10A rerep inconclusive, HT1080-NT tox 29.1µM, HT1080 IDH1KD tx 32.6µM
CSc1nnc(NC(=O)c2nc(S(=O)(=O)Cc3ccccc3F)ncc2Cl)s1	SW480 rerep inconclusive, KB-V1 cytotox inconclusive, KB-3-1 tox inconclusive, MCF10A rerep inconclusive, HT1080-NT tox inconclusive, HT1080 IDH1KD tx 21µM
O=C1Nc2ccc(Br)cc2/C1=N\N=C\C1=C(N2CCOCC2)C(=C/c2ccccc2)/CC1	none
O=C(NCc1ccc2c(c1)OCO2)C1CCCN(S(=O)(=O)c2cccc3nonc23)C1 (stereo not given)	none
Cn1c2c(c(O)c(-c3ccccc3)c1=O)C(=O)CC(C)(C)C2	HT1080-NT tox inconclusive
CC(=O)Nc1ccc(S(=O)(=O)Nc2ccc(S(=O)(=O)N3CCCC3)cc2)cc1	none
CO/N=C/C(=N\Nc1ccccc1)C(=O)c1ccccc1	KB-V1 cytotox inconclusive
CCCCOc1ccc(S(=O)(=O)NCc2csc(C)n2)cc1	KB-V1 cytotox inconclusive, KB-3-1 tox 18µM, HT1080-NT tox inconclusive
N#CC1=C(Nc2ccccc2)SC=C(c2ccccc2)N=C1N1CCOCC1	SW480 rerep inconclusive, MCF10A rerep inconclusive
Cc1ccc(-c2nn3c(C)nnc3c3ccccc23)cc1S(=O)(=O)N1CCN(CCO)CC1	none
CCCCCCSc1ccc(-c2nc3ccc(C)cn3c2NCCCC)cc1OC	KB-V1 cytotox 21µM, KB-3-1 tox inconclusive, HT1080-NT tox 21µM, HT1080 IDH1KD tx inconclusive (no result: SW480 rerep, MCF10A rerep)
Cc1ccc(S(=O)(=O)N(C)c2ccc3sc(C)nc3c2)cc1	SW480 rerep inconclusive, MCF10A rerep 9.2µM, HT1080-NT tox inconclusive, HT1080 IDH1KD tx inconclusive
COc1cc(C(=O)NC(=S)Nc2ccccc2[N+](=O)[O-])cc(OC)c1OC	none
